USP1-UAF1 inh – blocks the human USP1/UAF1 deubiquitinase complex | recombinant USP1/UAF1, Ub-Rhodamine cleavage fluorescence | Potency, µM (series often up to 57.1 µM), for inactives: at the top dose activity change, negative = inhibition, usual class: inhibitors | 390,000 tested, 0.23% active; further: on the % scale 0 is the no-effect control and ±100 the full control effect; nearly all actives have a fitted effect of over 60% in size
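In this screen, compounds sit with the deubiquitinase complex (1nM) for 15 min at room temperature before Ub-Rho is added at 150nM final. Fluorescence rise is then followed for 6 reads every 60 seconds.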
USP2a block – blocks human ubiquitin-specific protease USP2a | O75604 | USP2 core, Ub-CHOP2 coupled fluorogenic reporter, 485/531 | Potency, µM (highest dose often 38.3 µM), inactives show top-dose activity change, negative = inhibition, most hits filed as inhibitors | 330,000 tested, 0.01% active | AID 463254;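 further: plate controls were DMSO wells for no effect and full inhibition by NEM control for full effect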
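USP2 core (10nM final) preincubated 30min RT with compound in 20mM Tris-HCl pH 8.0, 2mM CaCl2, 2mM beta-mercaptoethanol, 0.05% CHAPS; 25nM Ub-CHOP2 plus 25nM reporter substrate added, fluorescence (Ex485/Em531) read after 60min.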
EPAC2 agonist – agonists of human EPAC2 (RAPGEF4); EPAC2 activation, biochemical qHTS; response scale: 100% = 6.5 mM cAMP response; AID 720711; 360,000 tested, 0.079% active; Q8WZA2; Potency, µM (series often up to 154 µM), without a hit: at the top dose activation, actives largely listed as activators; further: nearly all actives have a fitted effect of over 50% in size
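Each well held 100 nM EPAC2, 250 nM RAP1B-BODIPY-GDP and 50 uM GDP. Fluorescence, read at 5-min intervals to 30 min, was referenced to a 6.5 mM cAMP positive control.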
EPAC2 antag – EPAC2 (human) antagonism; Q8WZA2; 360,000 tested, 0.18% active; EPAC2 GEF exchange of Rap1B-BODIPY-GDP, fluorescence; Potency, µM (series often up to 114 µM), for inactives: at the highest dose activity, negative = inhibition, usual class: inhibitors; AID 720708; further: on the % scale 0 is the no-effect control and ±100 the full control effect; nearly all actives have a fitted effect of over 45% in size
EPAC1 antagonist – EPAC1 (human) antagonism | EPAC1 GEF assay, Rap1b-BODIPY-GDP exchange fluorescence | Potency, µM (highest dose often 115 µM), for the others: top-dose activity change, negative = inhibition, hits mostly inhibitors | O95398 | 360,000 tested, 0.14% active;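 further: plate controls were vehicle for no effect and positive control for full effect; nearly all actives have a fitted effect of over 50% in size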
Target sequence (O95398 whole entry, looked up): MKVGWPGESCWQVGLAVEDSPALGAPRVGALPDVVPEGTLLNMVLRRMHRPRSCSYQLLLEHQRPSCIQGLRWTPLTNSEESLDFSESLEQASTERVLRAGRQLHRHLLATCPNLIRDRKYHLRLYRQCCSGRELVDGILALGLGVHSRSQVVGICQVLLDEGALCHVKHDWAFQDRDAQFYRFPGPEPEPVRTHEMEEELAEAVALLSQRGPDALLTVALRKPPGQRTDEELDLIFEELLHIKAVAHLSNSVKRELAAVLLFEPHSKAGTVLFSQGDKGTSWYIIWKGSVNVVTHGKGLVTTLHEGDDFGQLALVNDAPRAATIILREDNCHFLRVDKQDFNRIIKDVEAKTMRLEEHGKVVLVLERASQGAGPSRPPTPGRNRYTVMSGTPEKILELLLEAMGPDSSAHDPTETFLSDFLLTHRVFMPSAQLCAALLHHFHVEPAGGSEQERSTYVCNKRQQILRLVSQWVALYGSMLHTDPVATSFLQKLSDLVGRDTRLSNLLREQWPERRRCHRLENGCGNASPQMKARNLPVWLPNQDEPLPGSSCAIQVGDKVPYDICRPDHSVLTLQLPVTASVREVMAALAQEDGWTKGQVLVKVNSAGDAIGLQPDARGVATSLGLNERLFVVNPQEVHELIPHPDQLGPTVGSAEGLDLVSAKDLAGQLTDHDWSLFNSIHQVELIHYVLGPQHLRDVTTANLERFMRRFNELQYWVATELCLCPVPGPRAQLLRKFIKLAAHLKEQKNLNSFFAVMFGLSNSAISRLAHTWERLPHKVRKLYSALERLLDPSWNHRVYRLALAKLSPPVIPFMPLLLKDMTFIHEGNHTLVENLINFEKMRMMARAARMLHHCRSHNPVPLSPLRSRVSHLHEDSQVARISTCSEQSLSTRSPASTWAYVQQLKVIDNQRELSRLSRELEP
EPAC1 agonist – agonists of human EPAC1; O95398; EPAC1 agonist qHTS, biochemical assay; response scale: 100% = response to 6.5 mM cAMP; Potency, µM (doses to about 154 µM), for inactives: at the top dose activation, actives largely listed as activators; 360,000 tested, 0.073% active; AID 720707; further: nearly all actives have a fitted effect of over 60% in size
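Nucleotide exchange assay: 100 nM EPAC1 with 250 nM Rap1B loaded with BODIPY-GDP and 50 uM GDP, room temperature. Fluorescence (480/540 nm) read every 5 min for 30 min; signal change normalized to 6.5 mM cAMP as full agonist.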
* hit, by the source's call; [ ] = dose if it differs, or a comment. Only some compounds are listed: those with a hit (about 0.45% of all), similar ones and a draw of the others. The call rests on the fitted dose curve; in most records, active means well fitted curve in the direction sought with a large enough effect; inconclusive means small, poorly fitted or top-dose-only effect, or another doubt; inactive means no such curve, though single readings can be large; an effect the other way counts as inactive or inconclusive. Potency means the concentration at half of the fitted maximal effect.

How did N#CC(C#N)=C1C=C2C=C(N3CCCCCC3)CCC2CC1 (stereo not drawn) do in these assays?
USP1-UAF1 inh: 3.98µM*; USP2a block: inconclusive; EPAC2 agonist: 88.9%; EPAC2 antag: 238.6%[57.1 µM]; EPAC1 antagonist: 135.0%; EPAC1 agonist: 94.4%

Results for Oc1ccccc1/C=N/Nc1cc(N2CCCC2)nc(N2CCCC2)n1 ?
USP1-UAF1 inh: 25.1µM*; USP2a block: -0.2%; EPAC2 agonist: 19.4%; EPAC2 antag: -4.4%; EPAC1 antagonist: -15.0%; EPAC1 agonist: 1.2%

How did Cc1ccc(S(=O)(=O)N2[C@@H](c3ccc(Cl)cc3)C(C(=O)O)=CC[C@H]2c2ccc(C(C)C)cc2)cc1 do in these assays?
USP1-UAF1 inh: -12.9%; USP2a block: inconclusive; EPAC2 agonist: -7.3%; EPAC2 antag: inconclusive; EPAC1 antagonist: 50.1µM*; EPAC1 agonist: -13.0%

How did CN(C)S(=O)(=O)c1ccc2c(c1)N(CC(=O)N1CCN(c3ccc(F)cc3)CC1)CCS2 do in these assays?
USP1-UAF1 inh: -28.6%

Results for CCS(=O)(=O)N1CCc2cc(C(=O)NC(C)c3ccccc3)ccc21 (stereo not drawn) ?
USP1-UAF1 inh: -27.4%

How did COc1ccc(S(=O)(=O)N2CCC[C@H]2C(=O)N2CCC[C@H]2C(=O)NCc2ccccc2)cc1C do in these assays?
EPAC2 agonist: 1.2%; EPAC2 antag: 47.4µM*; EPAC1 antagonist: 20.4%; EPAC1 agonist: -9.8%

What do the screens show for `O=c1c(O)c(-c2cc(O)c(O)c(O)c2)oc2cc(O)cc(O)c12`?
USP1-UAF1 inh: -20.3%; USP2a block: 1.0%; EPAC2 agonist: 8.4%; EPAC2 antag: 8.91µM*; EPAC1 antagonist: 15.8µM*; EPAC1 agonist: -26.3%

Results for Cc1ccc(S(=O)(=O)c2nnn3c2nc(N2CCN(c4ccccc4F)CC2)c2ccccc23)cc1C ?
USP1-UAF1 inh: -18.5%

What do the screens show for `CC(C)(C)C(=O)[C@@H]1[C@@H]2C(=O)N(C3CCCCC3)C(=O)[C@@H]2[C@H]2c3ccccc3C=CN12`?
USP1-UAF1 inh: 25.1µM*; USP2a block: -7.6%; EPAC2 agonist: 9.9%; EPAC2 antag: -13.9%; EPAC1 antagonist: -2.3%; EPAC1 agonist: -0.3%

How did C#CCOc1nc(C)cc(C)c1S(=O)(=O)c1ccccc1C do in these assays?
USP1-UAF1 inh: -5.9%; USP2a block: 2.3%; EPAC2 agonist: 7.4%; EPAC2 antag: 28.2µM*; EPAC1 antagonist: 7.1%; EPAC1 agonist: 1.9%

Results for CC(C)(C)OC(=O)N1CCC(c2c(C(=O)N3CCN(c4ccccn4)CC3)cnn2-c2cccc(F)c2)CC1 ?
USP1-UAF1 inh: 4.4%

What do the screens show for `COc1ccc(C2=CC3=C(Br)C(=O)C(C)(OC(=O)c4ccco4)C(=O)C3=CO2)cc1` (stereo not drawn)?
USP1-UAF1 inh: 25.1µM*; USP2a block: 5.7%; EPAC2 agonist: 17.2%; EPAC2 antag: inconclusive; EPAC1 antagonist: inconclusive; EPAC1 agonist: -5.0%

How did O=C1CC(Cc2ccccc2)C(=O)N1CCc1ccc2c(c1)OCO2 (stereo not drawn) do in these assays?
USP1-UAF1 inh: -2.4%; USP2a block: 0.6%; EPAC2 agonist: -19.4%; EPAC2 antag: 11.2µM*; EPAC1 antagonist: 11.5%; EPAC1 agonist: 7.2%

What do the screens show for `Cc1cccc(C)c1NC(=O)Cn1c(=O)cc(C)c2c(C)nn(-c3cccc(Cl)c3C)c21`?
USP1-UAF1 inh: -19.2%

Results for CS/C(Nc1cc(Cl)ccc1Cl)=C(/C#N)C(=O)c1ccco1 ?
USP1-UAF1 inh: inconclusive; USP2a block: 4.3%; EPAC2 agonist: 2.9%; EPAC2 antag: -4.1%; EPAC1 antagonist: 50.1µM*; EPAC1 agonist: -9.4%

Results for CCC1(c2ccccc2)NC(=O)N(CC(=O)Nc2ccc3c(c2)CCC3)C1=O (stereo not drawn) ?
USP1-UAF1 inh: 0.9%; EPAC2 agonist: 10.1%; EPAC2 antag: -24.4%; EPAC1 antagonist: -12.2%; EPAC1 agonist: 2.3%

How did COc1ccc(C(=O)N/N=C/c2sc3ccccc3c2O)cc1 do in these assays?
USP1-UAF1 inh: inconclusive; USP2a block: 9.1%; EPAC2 agonist: inconclusive; EPAC2 antag: -1.1%; EPAC1 antagonist: -0.1%; EPAC1 agonist: 15.1%

How did Cc1onc(-c2c(Cl)cccc2Cl)c1COC(=O)c1ccc(Cl)cc1 do in these assays?
USP1-UAF1 inh: -21.6%; USP2a block: 0.3%; EPAC2 agonist: 7.5%; EPAC2 antag: 3.55µM*; EPAC1 antagonist: -11.3%; EPAC1 agonist: -0.9%

What do the screens show for `C=C1c2cccc(O)c2C(=O)C2C(=O)[C@]3(O)C(=O)C(C(N)=O)C(=O)[C@@H](N(C)C)[C@@H]3[C@@H](O)[C@H]12` (stereo partly drawn)?
USP1-UAF1 inh: inconclusive; USP2a block: 7.08µM*; EPAC2 agonist: -3.8%; EPAC2 antag: -8.4%; EPAC1 antagonist: inconclusive; EPAC1 agonist: -21.4%

What do the screens show for `CC(=O)c1cc(-c2ccccc2)n(CCC(=O)NC(C)c2ccccc2)c1C` (stereo not drawn)?
USP1-UAF1 inh: -14.5%

How did O=C1NN(c2cccc(Br)c2)C(=O)/C1=C/c1ccc(-c2cc([N+](=O)[O-])ccc2O)o1 do in these assays?
USP1-UAF1 inh: -7.6%; USP2a block: 2.8%; EPAC2 agonist: -13.8%; EPAC2 antag: 39.8µM*; EPAC1 antagonist: -16.8%; EPAC1 agonist: -6.1%

What do the screens show for `C=CCN1C=C2C(=O)C(C)(OC(=O)CCC(=O)OC)C(=O)C(Br)=C2C=C1c1ccc(OC)cc1` (stereo not drawn)?
USP1-UAF1 inh: 31.6µM*; USP2a block: 19.9%; EPAC2 agonist: 29.7%; EPAC2 antag: 9.1%; EPAC1 antagonist: 7.6%; EPAC1 agonist: 26.9%

How did Cc1ccc(C)c(C(Nc2ccccc2)c2ccc3ccc(C)nc3c2O)c1 (stereo not drawn) do in these assays?
EPAC2 agonist: 4.1%; EPAC2 antag: -11.1%; EPAC1 antagonist: -23.1%; EPAC1 agonist: 6.9%

How did CCN(CC)S(=O)(=O)c1ccc2c(c1)N(CC(=O)Nc1ccc(C)cc1C)C(=O)C1CCCN21 (stereo not drawn) do in these assays?
USP1-UAF1 inh: -11.9%

What do the screens show for `O=C(O)CCCN1C(=O)/C(=C\c2ccc(-c3nc4ccccc4s3)o2)SC1=S`?
USP1-UAF1 inh: inconclusive; USP2a block: 0.0%; EPAC2 agonist: -7.0%; EPAC2 antag: 3.5%; EPAC1 antagonist: -9.0%; EPAC1 agonist: 0.6%

Results for FC(F)(F)c1ccccc1Cc1c(-c2ccco2)nc2ccc(Br)cn12 ?
EPAC2 agonist: -3.4%; EPAC2 antag: -14.4%; EPAC1 antagonist: -28.3%; EPAC1 agonist: -13.2%

Bioassay records: PubChem BioAssay, National Center for Advancing Translational Sciences (NCATS)
